Data on 15 compounds can be found in the supplement of paper PMC6522484.

The test system of assay [1] is DLD1. The assay is described as follows: cell viability (CellTiter-Glo) relative to plate median (fraction of plate median); higher = more viable cells. To be noted: 5 µM; treatment time 24 h; reporter: 7TFP. An outline of the steps:
(§1)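 Colorectal cancer cells stably transduced with lentiviral TCF/Wnt firefly luciferase reporters were seeded in 384-well plates and dosed 24 h later with library compounds at a final 5 µM for 24 h. Firefly luciferase or CellTiterGlo luminescence was then read on a Tecan F500 from parallel plates. Signals were normalised per well to the plate median without log transformation, additively in webcellHTS2, and averaged over two independent replicates.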

Another assay concerns HCT116. The assay is described as above. The conditions noted are these: 5 µM; treatment time 24 h; reporter: TCF4/Wnt. Summed up: as §1
Assay [2] deals with SW480. The assay is described as above. To be noted: 5 µM; treatment time 24 h; reporter: 7TFP. An outline of the steps:
as §1

The test system of assay [3] is DLD1. Nature of the assay: TCF/Wnt firefly luciferase reporter signal relative to plate median (fraction of plate median); higher = higher Wnt reporter signal. To be noted: 5 µM; treatment time 24 h; reporter: 7TFP. An outline of the steps: as §1
Assay [4] concerns SW480. Described as above. The conditions noted are these: 5 µM; treatment time 24 h; reporter: 7TFP. An outline of the steps: as §1

The structures appear in SMILES notation. ± gives the standard deviation of the averaged measurements.

For the compound `CN1C(C(=O)Nc2ccccn2)=C(O)c2ccccc2S1(=O)=O`, the cell viability was found to be 0.97 ± 0.057 in the assay on DLD1 [1], 0.975 ± 0.036 in the assay with HCT116 and 0.92 ± 0.061 with SW480 [2]. Besides, the “TCF/Wnt firefly luciferase reporter signal” value in the assay with DLD1 [3] stood at 1.1 ± 0.071; with SW480 [4] it was 1.14.

For the compound `CCCSc1ccc2[nH]c(NC(=O)OC)nc2c1`, the cell viability in the assay with DLD1 [1] was found to be 0.966 ± 0.039; in the assay on HCT116, 0.893 ± 0.17; in the assay on SW480 [2], 0.986 ± 0.016. For the same compound, the “TCF/Wnt firefly luciferase reporter signal” value in the assay on DLD1 [3] was found to be 1.1 ± 0.028; with SW480 [4] it was 1.04 ± 0.1.

With `CC(=O)N[C@@H](CC(C)C)C(=O)O`, the figures for the cell viability in the assay with DLD1 [1], with HCT116 and with SW480 [2] were 1.04 ± 0.014, 1.04 ± 0.093 and 0.966 ± 0.062, respectively. The “TCF/Wnt firefly luciferase reporter signal” value in the assay with DLD1 [3] stood at 1.03 ± 0.18; in the assay on SW480 [4] it was 1.13 ± 0.057.

Take `COc1ccc2c(c1OC)OC[C@@H](c1ccc(OC)c(OC)c1OC)C2`: the cell viability came to 1.01 ± 0.069 with DLD1 [1], 1.1 ± 0.099 in the assay with HCT116 and 1.06 ± 0.035 with SW480 [2]. Besides, the “TCF/Wnt firefly luciferase reporter signal” value stood at 1.04 ± 0.09 in the assay on DLD1 [3] and 0.961 ± 0.055 with SW480 [4].

As to `CCCc1ncc(C[n+]2ccccc2C)c(N)n1`, the cell viability with DLD1 [1] turned out to be 0.995 ± 0.05; in the assay on HCT116, 0.935 ± 0.059; with SW480 [2] it was 0.972 ± 0.0028. Besides, the “TCF/Wnt firefly luciferase reporter signal” value with DLD1 [3] was 0.956 ± 0.057; in the assay on SW480 [4], 0.987 ± 0.011.

For `Cc1ccc(S(=O)(=O)NC(=O)NN2CCCCCC2)cc1`, the cell viability in the assay on DLD1 [1] stood at 0.911 ± 0.047; in the assay with HCT116 it was 0.918 ± 0.018; with SW480 [2] it was 0.968 ± 0.019. In addition, the “TCF/Wnt firefly luciferase reporter signal” value turned out to be 0.881 ± 0.071 with DLD1 [3] and 0.998 ± 0.031 in the assay with SW480 [4].

For the compound `C#CCCCCCCCCCCCc1ccco1`, the cell viability came to 0.997 ± 0.033 with DLD1 [1], 1.03 ± 0.014 with HCT116 and 1.075 ± 0.0071 in the assay with SW480 [2]. Also, the “TCF/Wnt firefly luciferase reporter signal” value in the assay with DLD1 [3] came out at 1.145 ± 0.0071; in the assay with SW480 [4], 0.953 ± 0.096.

Take `O=C(O)c1ccccc1C(=O)Nc1ccc(S(=O)(=O)Nc2nccs2)cc1`: the cell viability with DLD1 [1] was 1.05 ± 0.08; in the assay on HCT116, 0.918 ± 0.088; with SW480 [2], 1.004 ± 0.0085. For the same compound, the “TCF/Wnt firefly luciferase reporter signal” value in the assay on DLD1 [3] came to 1.03 ± 0.12; in the assay with SW480 [4], 1.11 ± 0.021.

Take `CC(=O)O[C@H]1CC[C@]2(C)C(C[C@@H](OC(C)=O)[C@]3(C)C4=CC(=O)O[C@H](c5ccoc5)[C@@]4(C)CCC23)C1(C)C` (stereo partly drawn) [3-DEOXO-3beta-ACETOXYDEOXYDIHYDROGEDUNIN]: the cell viability worked out at 1 ± 0.057 in the assay on DLD1 [1], 1.14 ± 0.19 in the assay on HCT116 and 0.982 ± 0.04 in the assay with SW480 [2]. Also, the results for the “TCF/Wnt firefly luciferase reporter signal” value with DLD1 [3] and with SW480 [4] were 1.05 ± 0.021 and 0.864 ± 0.09, respectively.

Turning to `COc1ccc(-c2cc(=O)c3c(O)c(OC)c(OC)c(OC)c3o2)cc1OC`, the cell viability with DLD1 [1] worked out at 1.07 ± 0.085; with HCT116, 1.19 ± 0.11; in the assay on SW480 [2], 1.15 ± 0.18. In addition, the results for the “TCF/Wnt firefly luciferase reporter signal” value in the assay on DLD1 [3] and with SW480 [4] were 0.964 ± 0.065 and 0.967 ± 0.2, respectively.

For the compound `COc1cc(/C=C/C(=O)N2CCC=CC2=O)cc(OC)c1OC`, the cell viability was found to be 0.939 ± 0.037 with DLD1 [1], 0.717 ± 0.099 with HCT116 and 1.11 ± 0.042 in the assay on SW480 [2]. The “TCF/Wnt firefly luciferase reporter signal” value came out at 0.704 ± 0.14 in the assay on DLD1 [3] and 0.773 ± 0.095 in the assay with SW480 [4].

Regarding `COC(=O)C[C@H]1C(C)(C)C(=O)[C@@H]2CC3C4=CC(=O)O[C@@H](c5ccoc5)[C@]4(C)CC[C@@H]3[C@@]1(C)C2=O` (stereo not given in full), the cell viability with DLD1 [1] turned out to be 0.924 ± 0.0042; in the assay on HCT116, 1.01 ± 0.06; with SW480 [2], 0.957 ± 0.03. Moreover, the entries for the “TCF/Wnt firefly luciferase reporter signal” value with DLD1 [3] and in the assay on SW480 [4] were 1.04 ± 0.014 and 0.866 ± 0.062, respectively.

In the case of `O=c1oc2ccccc2cc1O`, the cell viability in the assay with DLD1 [1] amounted to 0.992 ± 0.04; with HCT116 it was 0.955 ± 0.013; with SW480 [2], 1.03 ± 0.021. Also, the figures for the “TCF/Wnt firefly luciferase reporter signal” value with DLD1 [3] and with SW480 [4] were 0.765 ± 0.016 and 0.911 ± 0.14, respectively.

Consider `C=CCSSSCC=C`, for which the values for the cell viability in the assay on DLD1 [1], in the assay with HCT116 and in the assay with SW480 [2] were 1.05 ± 0.09, 1.09 ± 0.014 and 0.99 ± 0.042, respectively. Further, the “TCF/Wnt firefly luciferase reporter signal” value was determined as 1.02 ± 0.073 with DLD1 [3] and 0.874 ± 0.013 with SW480 [4].

Consider `C=C1C2=CC(=O)O[C@@H](c3ccoc3)[C@]2(C)CC[C@@H]1[C@@]1(C)C=CC(=O)C(C)(C)[C@@H]1CC(=O)OC`, for which the cell viability stood at 1.14 ± 0.071 with DLD1 [1], 1.2 ± 0.092 with HCT116 and 1.12 ± 0.05 in the assay with SW480 [2]. Also, the entries for the “TCF/Wnt firefly luciferase reporter signal” value with DLD1 [3] and in the assay on SW480 [4] were 1.01 ± 0.1 and 0.987 ± 0.033, respectively.
